Bioassay records deposited in PubChem BioAssay by Broad Institute.
MITF inhib: blocks MITF activity; TRPM1 promoter luciferase, luminescence, 24 h; inhibition, % (test concentration not listed); 37,000 compounds, 0.28% hits; AID 2240; in the data active = inhibition above about 85%; inconclusive = no clear call, values can overlap the other calls; inactive = below about 68%;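 note: human melanocyte line stably carrying TRPM1 promoter luciferase reporter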
NOMO-1 viab: STK33 inhibitor candidate reducing NOMO-1 cell viability; NOMO-1 AML viability, CellTiter-Glo luminescence, 72 h; inhibition, % (no concentration beside the values); 37,000 compounds, 7.5% hits; in the data active = inhibition above about 80%; inconclusive = no clear call, values can overlap the other calls
Shh pathway inh: blocks Sonic Hedgehog signaling; 22,000 compounds, 2.1% hits; inhibition, % (no concentration beside the values); AID 2313; Shh-LIGHT2 Gli-luciferase reporter, 30 h;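 active = mean inhibition across valid replicates above about 65%, limit read from the data; inconclusive = mean under the limit, yet half or more replicates past it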;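 note: pathway switched on by Shh-conditioned medium diluted 1 in 25 in low serum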
Starred values were filed as active, the others as inactive; u = inconclusive; x = no result shown. In the library only some 7.8% were active in any assay of this set; here they are far more common.

SMILES | MITF inhib | NOMO-1 viab | Shh pathway inh
C[C@H]1CN([C@@H](C)CO)C(=O)c2cccc(NC(=O)c3ccc(-c4nccs4)cc3)c2O[C@@H]1CN(C)Cc1ccc(C(F)(F)F)cc1 | 63 | u | 48
COC(=O)Nc1ccc(S(=O)(=O)N(C)C)cc1 | 13 | -4 | x
CCN(CC(=O)Nc1ccccc1)S(=O)(=O)c1ccc(C)cc1 | -13 | -4 | x
CCOC(=O)COc1ccc(-c2nc3c([nH]2)c(=O)n(C)c(=O)n3C)cc1OC | -14 | 149* | x
O=C(CSc1nnc(-c2ccncc2)n1-c1ccccc1)Nc1ccc(C(F)(F)F)cc1 | -3 | 17 | x
O=C(Oc1c(CN2CCOCC2)cc(Cl)c2cccnc12)c1ccc(F)cc1 | 53 | 109* | x
C[C@H](CS)C(=O)N1CCC[C@H]1C(=O)O | 0 | 12 | -23
CC1(C)CC[C@]2(C(=O)O[C@@H]3O[C@H](CO)[C@@H](O)[C@H](O)[C@H]3O)CC[C@]3(C)C(=CCC4[C@@]5(C)CC[C@H](O[C@@H]6O[C@H](CO)[C@@H](O)[C@H](O[C@@H]7O[C@H](CO)[C@@H](O)[C@H](O)[C@H]7O)[C@H]6O[C@@H]6O[C@H](CO)[C@H](O)[C@H](O)[C@H]6O)C(C)(C)C5CC[C@]43C)[C@@H]2C1 (some centres not stated) | x | x | -4
C[C@@H]1CN([C@H](C)CO)C(=O)c2cccc(NC(=O)NC3CCCCC3)c2O[C@H]1CN(C)S(=O)(=O)c1ccc(Cl)cc1 | -2 | 7 | 14
C[C@@H]1CCCCO[C@@H](CN(C)C(=O)NC2CCCCC2)[C@@H](C)CN([C@H](C)CO)C(=O)c2cc(NC(=O)Nc3cccc4ccccc34)ccc2O1 | 10 | 10 | x
N#C/C(=C\c1ccc(O)c(O)c1)C(=O)NCCCNC(=O)/C(C#N)=C/c1ccc(O)c(O)c1 | -10 | 31 | -9
O=C(CCc1ccc(O)cc1)CC(CCc1ccc(O)cc1)O[C@@H]1OC[C@@H](O)[C@H](O)[C@H]1O (some centres not stated) | -14 | 113* | 11
Cc1cccc(-c2nnc(SCC(=O)Nc3ccccc3F)o2)c1 | 88* | 43 | x
Cc1ccc2ccc(C(Nc3ccccn3)c3ccc(Cl)c(Cl)c3)c(O)c2n1 (configuration not stated) | 70 | 117* | x
COc1ccc(S(=O)(=O)N(C)C[C@@H]2Oc3ccc(NC(=O)Cc4cn(C)c5ccccc45)cc3C(=O)N([C@@H](C)CO)C[C@H]2C)cc1 | 27 | -2 | x
Cc1cc(C)n(-c2ncc(S(=O)(=O)c3ccc(Cl)cc3)c(N)n2)n1 | -20 | 6 | -48
CCOC(=O)c1c(NC(=O)Cc2cccc(OC)c2)sc2c1CCCC2 | 7 | 6 | x
C[C@@H]1CN([C@H](C)CO)C(=O)c2cc(NC(=O)Nc3cccc4ccccc34)ccc2O[C@H]1CN(C)Cc1ccc(Cl)c(Cl)c1 | 19 | 112* | x
COC(=O)c1cccc(NC(=O)CSc2nnc(-c3cc(OC)cc(OC)c3)o2)c1 | -9 | -4 | x
COc1ccc(N2CCc3c(C)c(C#N)c4nc5ccccc5n4c32)cc1 | 22 | 114* | 6
O=C1/C(=C/c2ccc(-c3nn[nH]n3)cc2)C(c2ccccc2)Oc2ccccc21 (configuration not stated) | 11 | 57 | 74*
COC(=O)COc1cccc(NC(=O)c2ccccc2)c1 | 6 | 122* | x
C[C@@H]1CN([C@@H](C)CO)C(=O)c2cccc(NS(=O)(=O)c3ccc(F)cc3)c2O[C@@H]1CN(C)C(=O)Nc1ccc(F)cc1 | -3 | 23 | -1
C[C@@H]1CCCCO[C@@H](CN(C)C(=O)C2CCCCC2)[C@@H](C)CN([C@H](C)CO)C(=O)c2cc(NC(=O)Nc3ccc4c(c3)OCO4)ccc2O1 | 12 | 7 | -19
COc1ccc(NC(=O)N(C)C[C@@H]2Oc3ccc(NC(=O)Nc4c(C)noc4C)cc3C(=O)N([C@@H](C)CO)C[C@H]2C)cc1 | 2 | -11 | -7
SMILES | MITF inhib | NOMO-1 viab | Shh pathway inh
CC(=O)Nc1ccc(S(=O)(=O)NC2=NCN(C)CN2)cc1 | -5 | -2 | -13
CNC(=O)CN(c1ccccc1C)S(=O)(=O)c1ccc(Cl)cc1 | -1 | 21 | x
O=C(CSc1nnc(-c2ccccc2)n1-c1ccccc1)Nc1ccccc1F | 26 | 30 | x
C[C@H](CO)N1C[C@H](C)[C@H](CN(C)Cc2ccc(C(=O)Nc3ccccc3N)cc2)Oc2c(NC(=O)C3CC3)cccc2C1=O | 30 | 122* | x
COC(=O)COc1cccc(NC(=O)c2cccc(C)c2)c1 | 2 | 121* | x
COc1ccc(S(=O)(=O)Nc2cccc3c2O[C@@H](CN(C)C(=O)Nc2ccc(F)cc2)[C@@H](C)CN([C@H](C)CO)C3=O)cc1 | 14 | 111* | 1
CC(C)(C)NC(=O)c1ccccc1 | -23 | 21 | -14
CC(=O)Nc1ccc(Br)cc1-c1nc2ccccc2nc1OCc1ccc(Cl)cc1 | -4 | 6 | x
C[C@@H]1CN([C@@H](C)CO)C(=O)Cc2cc(NC(=O)Cc3cn(C)c4ccccc34)ccc2O[C@@H]1CN(C)CC1CCCCC1 | 4 | 29 | -7
CC(C)NC(=O)Nc1ccc2c(c1)C(=O)N([C@@H](C)CO)C[C@@H](C)[C@H](CN(C)Cc1ccc3c(c1)OCO3)O2 | 0 | -23 | x
Cc1nnc(SCC(=O)Nc2ccccc2C#N)s1 | 1 | 4 | x
CCN(CC)CCN1C2=C(C(=O)CC(C)(C)C2)C(c2cccc(F)c2)C2=C1CC(C)(C)CC2=O | -6 | 37 | -22
O=C(c1cccs1)n1nc(-c2ccc(Cl)cc2)nc1NCc1ccco1 | -73 | 46 | x
Clc1ccc(C2=NN=C(N3CCCC3)SC2)cc1 | 81 | 99* | x
O=C(O)CCC(=O)N1N=C(c2cccs2)CC1c1ccco1 (configuration not stated) | -5 | 0 | x
Cc1cccc(NC(=O)CSc2nnc(-c3ccc(Cl)cc3)n2-c2cccc(C)c2)c1 | 50 | 128* | x
COc1ccc(NC(=O)CSc2nc(-c3ccccc3)c(-c3ccccc3)o2)cc1OC | 47 | 68 | x
C[C@@H]1CN([C@@H](C)CO)C(=O)c2cc(NC(=O)CCC(F)(F)F)ccc2O[C@@H]1CN(C)Cc1ccc(-c2ccccc2)cc1 | -3 | 64 | x
C[C@@H]1CCCCO[C@H](CN(C)S(C)(=O)=O)[C@@H](C)CN([C@H](C)CO)C(=O)c2cc(NC(=O)c3ccccc3)ccc2O1 | -5 | 11 | 20
CCOC(=O)CC1Sc2ccccc2N=C1SCCS(=O)(=O)c1ccc(Cl)cc1 (configuration not stated) | -7 | 71 | 22
C[C@@H]1CN([C@H](C)CO)C(=O)c2cccc(NC(=O)c3nc4ccccc4s3)c2O[C@@H]1CN(C)CC1CCCCC1 | -15 | 32 | 3
CNC(=O)COc1ccc(Nc2nnc(-c3ccc(OC)cc3)c3ccccc23)cc1 | -12 | 14 | x
CC(=O)NCCOc1ccccc1Cl | -12 | -24 | -5
C[C@@H]1CN([C@H](C)CO)C(=O)c2cccc(NC(=O)c3ccc(-c4nccs4)cc3)c2O[C@@H]1CN(C)Cc1ccc(C(F)(F)F)cc1 | -1 | 14 | 21
C[C@@H]1CCCCO[C@H](CN(C)S(=O)(=O)c2ccc(F)cc2)[C@@H](C)CN([C@H](C)CO)C(=O)c2cc(NC(=O)Nc3ccc(F)cc3)ccc2O1 | 14 | 43 | -21
